Only some compounds are listed: those with a hit (about 2.9% of all), similar ones and a draw of the others.
KKLEB cytotox: counter-screen for CF NF-kB inhibitors: cytotoxicity; hit rate 0.36% among 360,000; KKLEB CF airway cells viability, ATPlite luminescence, overnight; stronger effect = lower value; cells stimulated with P. aeruginosa culture filtrate; activity change (cytotoxicity), % at 5 µM;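 active = corrected activity change at or below -50% at 5 µM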
Peg3 promoter: Peg3 promoter activity inhibition; HeLa PEG-Prom luciferase reporter, luminescence, overnight; inhibition, % at 20 µM; hit rate 1.7% among 360,000;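 active = inhibition of at least 50% at 20 µM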
Shn3 inh set2: Schnurri-3 reporter inhibition in Clone20 osteoblasts. Clone20 osteoblast Shn3 3'UTR firefly luciferase, 24 h. inhibition, % at 12.5 µM. hit rate 0.52% among 360,000. AID 588674;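 active = mean inhibition of at least 75% with every replicate also reaching 75%; inconclusive = mean inhibition at least 75% but some replicate below; inactive = mean inhibition below 75%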;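 note: 0% = median of neutral control wells and 100% = pilot-screen positive control compound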
CF NFkB block: inhibitors of cystic fibrosis induced NF-kB | KKLEB NF-kB-GFP reporter, PAF-induced, GFP fluorescence overnight | inhibition, % at 5 µM | hit rate 0.86% among 360,000 | AID 588850;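 active = at least 50% inhibition at 5 µM, scaled per plate between neutral and stimulator controls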;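 note: PAF is a Pseudomonas aeruginosa culture filtrate used as stimulus; plate controls were PAF-stimulated DMSO wells for no effect and unstimulated DMSO wells for full effect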
EBV LMP1 NFkB: reduces LMP1-driven NF-kappaB luciferase signal | LMP1-induced NF-kappaB luciferase reporter cells, luminescence | inhibition, % at 12.5 µM | hit rate 0.69% among 350,000; in the data active = inhibition above about 41%; inconclusive = no clear call, values can overlap the other calls;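 note: 0% = neutral control wells and 100% = reference inhibitor control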
MITF TRPM1 inh: MITF TRPM1 promoter inhibition in SK-MEL-5 cells | SK-MEL-5 TRPM1 promoter luciferase, 24 h | inhibition, % at 12.5 µM | hit rate 0.83% among 330,000;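 active = mean inhibition across replicates of 60% or more, whatever share of single replicates reaches that level; inconclusive = some that reach 60%, reason not given; inactive = mean inhibition across replicates below 60%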
An asterisk follows results filed as active.

`Cc1ccc(/C=C2/CNC/C(=C/c3ccc(C)cc3)C2=O)cc1` gave KKLEB cytotox -63*, Peg3 promoter 105*, Shn3 inh set2 -17, CF NFkB block 80*, EBV LMP1 NFkB 80* and MITF TRPM1 inh 91*.
For CSCC[C@H](NC(=O)c1ccc(OCC2CCCO2)cc1)c1nc2ccccc2[nH]1 (some centres undefined) the results were KKLEB cytotox 9, Peg3 promoter -19, Shn3 inh set2 5, CF NFkB block 4, EBV LMP1 NFkB 0 and MITF TRPM1 inh 0.
COc1ccc(C(=O)OCC(=O)c2c(N)n(C)c(=O)n(C)c2=O)c(OC)c1OC was read as KKLEB cytotox 9, Peg3 promoter 2, Shn3 inh set2 -7, CF NFkB block -19, EBV LMP1 NFkB 1 and MITF TRPM1 inh 9.
For C/C(=N\NC(=O)c1ccc(CSc2nc(C)cc(C)n2)cc1)c1ccco1 the results were KKLEB cytotox -95*, Peg3 promoter 9, Shn3 inh set2 8, CF NFkB block 90*, EBV LMP1 NFkB 3 and MITF TRPM1 inh -7.
For Cc1cccc(C)c1NC(=O)COc1ccc2c(C)c(Cc3ccccc3)c(=O)oc2c1C the results were KKLEB cytotox -22, Peg3 promoter 73*, Shn3 inh set2 8, CF NFkB block 16, EBV LMP1 NFkB -2 and MITF TRPM1 inh 13.
For C[C@H](CO)N1C[C@H](C)[C@@H](CN(C)S(=O)(=O)c2ccc3c(c2)OCCCO3)OCc2cn(nn2)CCCC1=O the results were KKLEB cytotox -8, Peg3 promoter -13, Shn3 inh set2 -2, CF NFkB block -16 and EBV LMP1 NFkB 6.
`O=C(NC(=S)/C(=C1\CCCCCN1)[N+](=O)[O-])c1ccccc1` gave KKLEB cytotox -25, Peg3 promoter -15, Shn3 inh set2 33, CF NFkB block -10, EBV LMP1 NFkB 40* and MITF TRPM1 inh 27.
Screening CN(C)CCN1CCN(C2CN(Cc3ccccc3)S(=O)(=O)C2)CC1 (centres undefined) returned KKLEB cytotox 0, Peg3 promoter -7, Shn3 inh set2 3 and CF NFkB block -16.
`c1ccc(CCc2nn3c(-c4ccncc4)nnc3s2)cc1` gave KKLEB cytotox -14, Peg3 promoter -35, Shn3 inh set2 8, CF NFkB block 72*, EBV LMP1 NFkB 29 and MITF TRPM1 inh -19.
O=C(COC(=O)c1nc(Cl)c(Cl)c(Cl)c1Cl)c1ccc[nH]1 was read as KKLEB cytotox -8, Peg3 promoter 51*, Shn3 inh set2 10, CF NFkB block 6, EBV LMP1 NFkB -12 and MITF TRPM1 inh 21.
Screening Cc1ccc(C=Nc2ccccc2C(N)=O)o1 returned KKLEB cytotox -7, Peg3 promoter -14, Shn3 inh set2 -7, CF NFkB block 9, EBV LMP1 NFkB -2 and MITF TRPM1 inh -10.
`C#CCOCCOCCOCCNc1nc(N2CCN(C(=O)CCCCCCCCCCNC(=O)[C@H]([C@@H](C)CC)n3cc(CCCCCN)nn3)CC2)nc(N2CCN(C(=O)CCCCCCCCCCNC(=O)[C@H]([C@@H](C)CC)n3cc(CCCCN=C(N)N)nn3)CC2)n1` gave KKLEB cytotox 13, Peg3 promoter 71*, Shn3 inh set2 37, CF NFkB block -46, EBV LMP1 NFkB 10 and MITF TRPM1 inh 99*.
CC(=O)c1cccc(NC(=O)c2ccc(-c3c(C)noc3C)c3ccoc23)c1 was read as KKLEB cytotox -2, Peg3 promoter -142, Shn3 inh set2 -69 and CF NFkB block -77.
`O=C(/C=C/c1cccc(F)c1)N1CCN(c2ccccn2)CC1` gave KKLEB cytotox -7, Peg3 promoter -24, Shn3 inh set2 -8, CF NFkB block -7, EBV LMP1 NFkB -4 and MITF TRPM1 inh -22.
Cc1cc(Cl)ccc1C(O)c1ncc(-c2ccc(F)cc2)[nH]1 (centres undefined) was read as KKLEB cytotox 16, Peg3 promoter 13, Shn3 inh set2 39 and CF NFkB block -26.
Screening CCC(CC)C(=O)N(C)c1c(C)nc2c(OCc3cccc(OC)c3)cccn12 returned KKLEB cytotox 13, Peg3 promoter 2, Shn3 inh set2 -9 and CF NFkB block -37.
For CCOc1ccc2nc(NC(=O)c3cccc(N4C(=O)CCC4=O)c3)sc2c1 the results were KKLEB cytotox -13, Peg3 promoter -36, Shn3 inh set2 -6, CF NFkB block -23 and EBV LMP1 NFkB 19.
O=C(Nc1ccc2nc3n(c(=O)c2c1)CCCC3)c1cc([N+](=O)[O-])ccc1F was read as KKLEB cytotox -22, Peg3 promoter 111*, Shn3 inh set2 91*, CF NFkB block 48, EBV LMP1 NFkB 2 and MITF TRPM1 inh 81*.
For C/C(=N\NC(=O)c1cc2ccccc2cc1O)c1cc2ccccc2o1 the results were KKLEB cytotox -5, Peg3 promoter 9, Shn3 inh set2 -6, CF NFkB block 23, EBV LMP1 NFkB -6 and MITF TRPM1 inh 8.
Nc1ncnc2c(C3OC(CO)C(O)C3O)scc12 (centres undefined) was read as KKLEB cytotox -15, Peg3 promoter 90*, Shn3 inh set2 97*, CF NFkB block 37, EBV LMP1 NFkB 71* and MITF TRPM1 inh 83*.
CC(=O)NC(c1cccs1)c1cc([N+](=O)[O-])c2cccnc2c1O (centres undefined) was read as KKLEB cytotox 5, Peg3 promoter 48, Shn3 inh set2 -28, CF NFkB block 5, EBV LMP1 NFkB 24 and MITF TRPM1 inh 11.
Screening CCNC(=O)C1(C)CCCN(C(=O)c2cccc(C)c2C)C1 (centres undefined) returned KKLEB cytotox 16, Peg3 promoter -12, Shn3 inh set2 1 and CF NFkB block -21.
O=C(/C=C1\NC2(CCCC2)Cc2ccccc21)C(=O)N/N=C/c1ccc(O)c(O)c1 was read as KKLEB cytotox -5, Peg3 promoter 57*, Shn3 inh set2 50, CF NFkB block 1, EBV LMP1 NFkB -16 and MITF TRPM1 inh 20.
CC(C)(C)NC(=O)C1(C)CCC(=O)N1CCCn1ccnc1 (centres undefined) was read as KKLEB cytotox -11, Peg3 promoter -10, Shn3 inh set2 1 and CF NFkB block 19.
For O=C(O)CCCc1ccc2c(c1)CCc1ccccc1-2 the results were KKLEB cytotox -2, Peg3 promoter 4, Shn3 inh set2 15, CF NFkB block -24, EBV LMP1 NFkB 24 and MITF TRPM1 inh 88*.
CCOC(=O)c1c(-c2ccccc2)oc2ccc(OCC(O)CNCCN(C)C)cc12 (centres undefined) was read as KKLEB cytotox -14, Peg3 promoter 100*, Shn3 inh set2 15, CF NFkB block -3, EBV LMP1 NFkB 5 and MITF TRPM1 inh 66*.
CCN(CC)C(=O)C1=C(C)N(Cc2ccc(C(C)(C)C)cc2)C(=O)C(CC(=O)NCC2CCCCC2)C1 (centres undefined) was read as KKLEB cytotox -7, Peg3 promoter 8, Shn3 inh set2 6, CF NFkB block 3 and EBV LMP1 NFkB -2.
